FMDV antiviral = antivirals against foot and mouth disease virus. FMDV antiviral cell-based qHTS. Potency, µM (highest dose often 57.9 µM), most hits filed as inhibitors. 410,000 compounds, 1.2% hits; calls by dose curve; tested in HEK293T cells; also: read-out not given here; nearly all actives have a fitted effect of over 45% in size
HCMV antiviral = blocks human cytomegalovirus replication; HFF cells, HCMV-luciferase reporter, 72 h; stronger effect = lower value; activity change, negative = inhibition, % at 57.5 µM; 410,000 compounds, 4.5% hits; in the data active = activity change below about -60%; inconclusive = no clear call, values can overlap the other calls; inactive = above about -39%
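Compounds were evaluated in HFFs infected with an HCMV luciferase reporter virus (MOI 1 PFU/cell). Luciferase in lysates collected 72 h post infection served as the replication measure.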
Lassa entry inh = inhibitors of Lassa virus binding or cell entry; Lassa virus pseudotype entry inhibition, cell reporter; Potency, µM (top dose mostly 37.9 µM), most hits filed as inhibitors; 300,000 compounds, 1.2% hits; calls by dose curve; tested in HEK293 cells; also: nearly all actives have a fitted effect of over 50% in size
Marburg entry inh = blocks Marburg virus binding to or entry into cells. 300,000 compounds, 1.8% hits. Potency, µM (titrated, usually from 37.8 µM), usual class: inhibitors. Marburg virus pseudotyped entry inhibition, cell reporter; calls by dose curve; tested in HEK293 cells
Each line names hits and unclear results; the compound was inactive in the other large screens; ! = not active in a repeat. The list is not random: actives were taken first. Their share in the collection is about 6.2%.

O=C(CN(Cc1cccs1)C(=O)CSc1nnc(COc2ccccc2)o1)NC1CCCCC1	FMDV antiviral 39.8µM, Lassa entry inh inconclusive, Marburg entry inh inconclusive
O=C(Nc1ccc(F)c(Cl)c1)C1CCCN1S(=O)(=O)c1ccc(F)cc1 (stereo not given)	FMDV antiviral inconclusive
CCOC(=O)N1CCc2c(sc3c2c(=O)n(-c2ccc(CC)cc2)c(=O)n3Cc2cc(C)ccc2C)C1	Marburg entry inh inconclusive
COc1cccc(CNC(=O)c2sc3nc[nH]c(=O)c3c2C)c1	none (no result: Marburg entry inh)
CCN(C(=O)CCN1C(=O)/C(=C/c2ccccc2)SC1=S)C1CCS(=O)(=O)C1 (stereo not given)	HCMV antiviral -112.6, Lassa entry inh inconclusive, Marburg entry inh inconclusive
O=C(COc1ccc(F)cc1)NC1CC(=O)N(c2ccc3c(c2)OCCO3)C1 (stereo not given)	HCMV antiviral -108 (no result: Marburg entry inh)
Cc1sc(NC(=O)c2ccco2)c(C(c2cccnc2)N2CCN(c3ccc(F)cc3)CC2)c1C (stereo not given)	FMDV antiviral inconclusive, HCMV antiviral -100.0 (no result: Lassa entry inh, Marburg entry inh)
COc1cc(/C=N/N2C(=O)CSC2=S)cc(Br)c1O	Lassa entry inh 16µM
Cc1occc1-c1nnc(SCC(=O)Nc2ccccc2)n1Cc1ccccc1	HCMV antiviral -62, Marburg entry inh inconclusive (no result: FMDV antiviral)
COc1ccc(CCNC(=O)c2cc(-c3ccc(Cl)cc3)on2)cc1OC	Lassa entry inh inconclusive
Nc1c(C(=O)C2CC2)sc2nc(-c3ccccc3)cc(C(F)(F)F)c12	HCMV antiviral -77, Marburg entry inh inconclusive
COC(=O)c1ccccc1NC(=O)CN1CCN(C23CC4CC(CC(C4)C2)C3)CC1	Lassa entry inh inconclusive, Marburg entry inh 5.8µM
CCOc1ccc(S(=O)(=O)N(CC(=O)NCCc2ccc(OC)c(OC)c2)c2ccccc2)cc1	FMDV antiviral inconclusive
CC1(C(=O)NCc2ccccc2Br)CCN1Cc1c(F)cccc1F (stereo not given)	HCMV antiviral -61 (no result: Lassa entry inh, Marburg entry inh)
CC(C)C(=O)N[C@@H]1CCCN1C(=O)C=Cc1ccccc1	none (no result: FMDV antiviral, HCMV antiviral)
Cc1occc1-c1nnc(SCC(=O)Nc2ccc(F)cc2)n1Cc1ccccc1	Lassa entry inh inconclusive, Marburg entry inh inconclusive
O=C1COc2ccc(C(=O)/C=C/c3ccccc3)cc2N1	HCMV antiviral -84, Lassa entry inh inconclusive
COc1ccccc1Cc1c(C2CCCCC2)nc2c3ccccc3ccn12	none (no result: Lassa entry inh, Marburg entry inh)
CC(C)N1C(=O)S/C(=C/c2cccnc2)C1=O	none
CN(C(=O)CSc1nncn2c1cc1occc12)c1ccccc1	HCMV antiviral -98 (no result: Marburg entry inh)
Cc1cccc(C)c1NC(=O)C(c1ccccc1)N(C)CCc1ccccc1 (stereo not given)	none (no result: Lassa entry inh, Marburg entry inh)
COCCn1c(C)cc(C(=O)COC(=O)c2cncc(Br)c2)c1C	Marburg entry inh inconclusive
COc1ccccc1NC(=O)CCn1nc(-c2ccccc2OC)c2c(C)cc(C)nc21	Lassa entry inh inconclusive
CCOC(=O)[C@]12CCCC=C1N(Cc1ccc(Cl)cc1Cl)C(=O)[C@H](CC(=O)NCc1ccc(OC)c(OC)c1)C2	FMDV antiviral inconclusive, HCMV antiviral -71 (no result: Lassa entry inh, Marburg entry inh)
COc1cc(NC(=O)C2CC(c3c(F)cccc3Cl)=NO2)cc(OC)c1OC (stereo not given)	FMDV antiviral 25µM, Marburg entry inh inconclusive
CCCCCCOC(=O)C(C#N)c1nc2ccccc2nc1N1CCN(CC)CC1 (stereo not given)	Lassa entry inh inconclusive, Marburg entry inh 4.6µM
COc1ccc(CC(=O)Nc2cccc(-c3nnc(-c4cccc(C)c4)o3)c2)cc1OC	FMDV antiviral 40µM, Lassa entry inh inconclusive, Marburg entry inh inconclusive
COC1C(OC(=O)c2ccc(C)[nH]2)C(O)C(Oc2ccc3c(O)c(NC(=O)c4ccc(O)c(CC=C(C)C)c4)c(=O)oc3c2Cl)OC1(C)C (stereo not given)	FMDV antiviral 40µM (no result: Lassa entry inh, Marburg entry inh)
COc1ccc(OC)c(S(=O)(=O)N2CCC(C(=O)N3CCN(c4ccc(F)cc4)CC3)CC2)c1	FMDV antiviral inconclusive, HCMV antiviral -62.2
COCCCNC(=O)CSc1nc2cc3c(cc2c(=O)n1CCCC(=O)NCc1ccc2c(c1)OCO2)OCO3	none (no result: Marburg entry inh)
Cc1sc2ncnc(NC3CCN(Cc4ccccc4)CC3)c2c1C	FMDV antiviral inconclusive, HCMV antiviral -81, Lassa entry inh inconclusive, Marburg entry inh inconclusive
O=C1CSC2(C(=O)N(Cc3ccccc3)c3ccccc32)N1c1ccc(Cl)cc1 (stereo not given)	FMDV antiviral inconclusive (no result: Marburg entry inh)
CC(=O)O[C@H]1C(=O)[C@@]2(C)[C@H]([C@H](OC(=O)c3ccccc3)[C@]3(O)C[C@H](OC(=O)[C@H](O)C(NC(=O)c4ccccc4)c4ccccc4)C(C)=C1C3(C)C)[C@]1(OC(C)=O)CO[C@@H]1C[C@@H]2O (stereo not given in full)	HCMV antiviral -83 (no result: Lassa entry inh, Marburg entry inh)
CCc1ccc2oc(C(=O)Nc3cc(Cl)ccc3OC)cc(=O)c2c1	none
COc1cc2cc(CN(CCc3ccccc3C)C(=S)NCCCN(C)C)c(=O)[nH]c2cc1OC	Lassa entry inh inconclusive, Marburg entry inh inconclusive
Cc1cccc(C)c1OCc1cc(=O)n2c3c(sc2n1)CCCC3	FMDV antiviral inconclusive
Cc1cccc(Oc2ccc(NC(=O)c3ccccc3C(=O)O)cc2)c1C	none
COc1ccc(COC(=O)c2cc([N+](=O)[O-])ccc2N2CCOCC2)cc1F	FMDV antiviral inconclusive, HCMV antiviral -73, Lassa entry inh inconclusive, Marburg entry inh inconclusive
COc1ccccc1NC(=O)COC(=O)c1cc(C)oc1C	HCMV antiviral -79.2
COc1cc2ccccc2cc1C(=O)NC(=S)Nc1nnn(C)n1	none
CC(=O)Nc1ccc(CN(C)c2c(C)nc3ccc(C(=O)Nc4ccc(Cl)c(Cl)c4)cn23)cc1	none (no result: Lassa entry inh, Marburg entry inh)
COc1ccc(-n2nnnc2-c2ccccc2)cc1	HCMV antiviral -60 (no result: FMDV antiviral)
COc1ccc(Cc2nc3ccc(C(=O)NC(C)C)cc3o2)cc1	none (no result: Lassa entry inh, Marburg entry inh)
O=C(NCc1ccccc1)Nc1cccn(Cc2c(F)cccc2Cl)c1=O	FMDV antiviral inconclusive, HCMV antiviral -74 (no result: Lassa entry inh, Marburg entry inh)
Cc1ccc(C2=C(O)c3ccccc3C(=O)C2=O)cc1	none (no result: Lassa entry inh, Marburg entry inh)
CCN(CC)CCCNC(=O)c1ccc(N2CCCCC2)c(NS(=O)(=O)c2ccc(C)cc2)c1	Marburg entry inh 14.6µM
COc1ccc(CC(=O)Nc2ccc(-c3nnc(-c4ccccc4)o3)cc2)cc1OC	none
CO[C@H]1[C@H](NC(=O)c2ccsc2)c2ccccc2C12CCN(Cc1ccc3c(c1)OCO3)CC2	none (no result: HCMV antiviral, Lassa entry inh, Marburg entry inh)
CCC(=O)C[C@@H](NC(=O)OC)c1ccc(F)cc1	none (no result: FMDV antiviral, HCMV antiviral, Lassa entry inh)
NC(=O)C1CCN(c2ccc(S(=O)(=O)N3CCC(Cc4ccccc4)CC3)cn2)CC1	FMDV antiviral inconclusive, HCMV antiviral -67, Lassa entry inh inconclusive, Marburg entry inh inconclusive
COc1ccc(Oc2ncc3nc(CCc4ccccc4)c(=O)n(CCC#N)c3n2)cc1	none (no result: HCMV antiviral, Lassa entry inh, Marburg entry inh)
Cc1c(NC(=O)c2cccc3c(Cl)cccc23)cccc1-c1nc2ccccc2o1	Lassa entry inh inconclusive
CN(C)S(=O)(=O)c1cccc(NC(=O)CSc2nc3ccccc3[nH]2)c1	HCMV antiviral -61, Lassa entry inh inconclusive, Marburg entry inh inconclusive
CCN(CC)S(=O)(=O)c1cc(-c2nnc(Nc3ccc(OC)c(C(N)=O)c3)c3ccccc23)ccc1C	FMDV antiviral inconclusive, HCMV antiviral -65, Lassa entry inh inconclusive (no result: Marburg entry inh)
Cn1ncc2c(N3CCC(Cc4ccccc4)CC3)ncnc21	FMDV antiviral 20µM, HCMV antiviral inconclusive

Screening data as filed in PubChem BioAssay.
